Reference: PubChem BioAssay AID504332 (National Center for Advancing Translational Sciences (NCATS), 2011)
Screen size: about 350,000 compounds; about 31,000 (8.9%) were called active. About 15% were inconclusive and are not listed. The call rests on the fitted dose curve; in most records, active means well fitted inhibition curve with a large enough effect; inconclusive means small, poorly fitted or top-dose-only effect; inactive means no such curve, though single readings can be large or run the other way. The full list was thinned out, with actives kept by preference.

Target: Histone-lysine N-methyltransferase EHMT2 (Homo sapiens) (UniProt Q96KQ7)
Test: qHTS Assay for Inhibitors of Histone Lysine Methyltransferase G9a; further: nearly all actives have a fitted effect of over 75% in size
Conditions: G9a H3K9 monomethylation, AlphaScreen, 2 h; series mostly up to 59 µM; activity, negative = inhibition: at the top concentration
Procedure, shortened: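 Step 1: enzyme (final 20 nM) with compound, 15 min RT. Step 2: substrate peptide 500 nM and SAM 20 uM, 2 h RT. Step 3: anti-H3K9me1 antibody and AlphaScreen beads, 10 min, then plate read.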
On the % scale 0 is the no-effect control and ±100 the full control effect; potency means the concentration at half of the fitted maximal effect.

Sequence of Histone-lysine N-methyltransferase EHMT2 (Homo sapiens) (Q96KQ7 913-1193 limits assumed): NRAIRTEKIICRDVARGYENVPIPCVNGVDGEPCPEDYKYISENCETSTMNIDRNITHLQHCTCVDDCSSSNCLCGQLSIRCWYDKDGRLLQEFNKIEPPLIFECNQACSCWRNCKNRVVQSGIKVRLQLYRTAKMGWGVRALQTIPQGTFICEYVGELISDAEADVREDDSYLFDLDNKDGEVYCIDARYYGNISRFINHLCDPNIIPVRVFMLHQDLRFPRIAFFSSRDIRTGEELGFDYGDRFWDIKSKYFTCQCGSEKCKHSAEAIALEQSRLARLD

activity, negative = inhibition, inactive:
O=C(NC1CCN(Cc2ccccc2)CC1)c1c(F)cccc1F 17.9%
CCOC(=O)c1cc2c(=O)n3ccccc3nc2n(CCCOC)c1=NC(=O)C(C)(C)Oc1ccc(Cl)cc1 -2.89%
COc1ccc(C(=O)NCC(c2ccco2)N2CCc3ccccc32)cc1OC (stereo not given) -2.6% [at 0.501 µM]
COC(=O)Cc1ccc(NC(=S)NCc2ccccc2)cc1 10%
Cc1ccc(C)c2[nH]c(=O)c(CCNC(=O)c3cccs3)cc12 2.66% [at 102 µM]
O=C(CSc1nnc(N2CCOCC2)n1-c1cccc(F)c1)N1CCN(c2ccccn2)CC1 -9.34% [at 12.7 µM]
Cc1cccc(OCc2nnc(SCn3nnc4ccccc4c3=O)o2)c1 2.43%
O=S(=O)(ON(c1ccccc1)S(=O)(=O)c1ccccc1)c1ccccc1 -7.16%
CC(C)NC(=O)NC(=O)COC(=O)c1ccc(NC(=O)CC#N)cc1 -1.05%
CC(C)NC(=O)c1ccc(Cl)cc1Cl -27.2% [at 102 µM]
O=C(CN1CCC(O)(c2cccc(C(F)(F)F)c2)CC1)NCCc1ccccc1 13.3%
COC(=O)c1scc(-c2ccccc2)c1S(=O)(=O)Nc1ccccc1 -8.11%
CC1(C)O[C@@H]2[C@H](O1)[C@@H](COS(=O)(=O)O)O[C@H]2n1ccc(=O)[nH]c1=O 2.02% [at 2.33 µM]
COc1ccc(-c2noc(CSc3nc(C)cc(=O)[nH]3)n2)cc1OC 5.63%
CCC(=O)N1CCc2cc(CNC(=O)Nc3ccccc3Cl)ccc21 10.3%
Cn1cccc1C(=O)NNC(=O)COc1ccc(Br)cc1 4.95% [at 0.501 µM]
COc1cc2nc(NCC(C)c3ccccc3)n3nc(-c4ccccc4)nc3c2cc1OC (stereo not given) -20.5%
Cc1cc(NC(=O)CC(C)C)cc(-c2nc3ncccc3o2)c1O 2.52%
CC(=O)Nc1cc(C(=O)NCc2ccc(F)cc2Cl)ccc1Sc1ccc(Cl)cc1 -3.69%
Cc1ccccc1CNC(=O)c1cccc(NC(=O)c2nsc3ccccc23)c1 -1.82%
O=C(c1ccco1)N1CCC2(CC1)CCN(c1ncccn1)CC2 4.8% [at 12.7 µM]
O=C1C(=O)N(CCCO)C(c2ccccc2)/C1=C(\O)c1ccc(Br)cc1 (stereo not given) 12.3% [at 0.501 µM]
O=C(CN1CCCCCC1)Nc1ccc(Br)cc1Br 105% [at 102 µM]
CCN(CC)S(=O)(=O)c1ccc2nc(COC(=O)c3n[nH]c4ccccc34)[nH]c2c1 12.7% [at 12.7 µM]
Cn1c(COc2ccccc2C(C)(C)C)nc2ccccc21 -0.125%
COc1ccc(-c2nn(CC(=O)Nc3ccccc3F)c3c2cnc2ccc(F)cc23)cc1 6.33%
CCOC(=O)c1cccc(NC(=O)Cn2cnc3nc4c(cc3c2=O)CCCC4)c1 7.81%
COc1cc(OC)cc(-c2c(-c3ccc(F)cc3)c3cc(-c4ccc5cc[nH]c5c4)ccc3n2C)c1 26.5% [at 2.33 µM]
Cc1cccc(Cn2c(CN3CCC(C(=O)NCc4ccccc4Cl)CC3)cc3ccccc32)c1 -2.03%
CCCN(CCC)CCNC(=O)Cn1cnc2sc(C)c(S(=O)(=O)N3CCC(C)CC3)c2c1=O 2.22%
Cc1ccc(NC(=O)CN(C)C(=O)COC(=O)C(C)(C)Oc2ccc(Cl)cc2)cc1 20.6% [at 102 µM]
COc1ccc(OCC(=O)NCCS(=O)(=O)N2CCN(c3ccc(F)cc3)CC2)cc1 17.9%
CC(=O)Nc1ccc(NC(=O)CCCc2nc(-c3ccc(C(C)(C)C)cc3)no2)cc1 -1.05%
CCc1ccc(NC(=O)Cn2nnc(C(=O)NCc3ccc(OC)cc3)c2N)cc1 46.9% [at 102 µM]
CCOC(=O)c1c(-c2ccccc2)oc2ccc(OCC(N)=O)cc12 6.55%
CC(=O)c1c(C)n(-c2ccc(C)cc2)c2ccc(O)cc12 8.12% [at 102 µM]
CCOc1cc(-c2noc(CCC(=O)N3CCOCC3)n2)ccc1OC -5.03% [at 102 µM]
COc1ccc(CCNC(=O)c2cc3cccc4c3n2CC(C)S4)c(OC)c1OC (stereo not given) -4.92%
CN(C(=O)Cn1nnc(-c2ccc(F)cc2)n1)C1CCS(=O)(=O)C1 (stereo not given) 14.1% [at 12.7 µM]
O=C(NCCc1c[nH]c2ccccc12)C(=O)NCC1CCCO1 (stereo not given) 2.09% [at 102 µM]
COc1ccc(Cc2nc3ccc(C(=O)NCc4ccccc4C)cc3o2)cc1 -3.49%
CCOCCCN1C(=O)C2C(C(=O)Nc3ccc(OCC)cc3)C3C=CC2(O3)C1C(=O)NC1CCCCC1 (stereo not given) 15.1% [at 102 µM]
Cc1cc(=O)[nH]c(=S)[nH]1 -41.8% [at 2.33 µM]
Cc1ccc(C(=O)N/C(=C/c2ccco2)C(=O)NCCc2c[nH]c3ccccc23)cc1C -22.3%
CC(=O)NC(Cc1c[nH]c2ccccc12)C(=O)O (stereo not given) 19.7%
COc1ccccc1Cc1nc2ccccc2nc1SCC(=O)N1CCCc2ccccc21 -10.3%
COc1cc(NS(=O)(=O)c2ccc(NC(=O)c3ccc([N+](=O)[O-])cc3)cc2)ncn1 0.812% [at 102 µM]
COc1cccc(-n2c(=S)sc3c(=O)n(-c4ccccc4C)c(SCC(=O)O)nc32)c1 -17% [at 102 µM]
Cc1cccc(NC(=O)N2CCN(C)c3ncccc32)c1C -30.4%
CC(C)C(C)NC(=O)COc1nc2ccccc2nc1N(C)C1CCCCC1 (stereo not given) -5.83% [at 102 µM]
CC(=O)c1cccc(NC(=O)c2cc(C)nn2-c2ccccc2)c1 2.43% [at 102 µM]
Cc1cccn2c(=O)nc(SCC(=O)NCc3ccccc3Cl)nc12 -27.8% [at 102 µM]
Cc1nn(-c2ccc(F)cc2)c(-n2cccc2)c1C(=O)N1CCN(c2ccccc2)CC1 -34.6%
COc1ccc(OCCNC(=O)c2cc(C3CC3)nc3c2cnn3C(C)C)cc1 -3.26%
CN1CCN(S(=O)(=O)c2ccc(Nc3ccc(F)cc3)nc2)CC1 -33.3% [at 102 µM]
COC(=O)[C@@H](NC(=O)Nc1cc(Cl)ccc1C)C(C)C 35.1% [at 102 µM]
Cc1noc(/C=C/c2ccco2)c1S(=O)(=O)N1CCC(C(=O)Nc2ccc(Cl)cn2)CC1 -13.2%
Cc1cccc(NC(=O)C2CCN(S(=O)(=O)c3c(C)noc3/C=C/c3ccco3)CC2)c1 -51.3%
O=C(Nc1cccc2cccnc12)c1cccc(Cl)c1 279% [at 102 µM]
COc1ccc(CSc2nc(N3CCOCC3)c3c(c2C#N)CC(C)(C)OC3)cc1 4.28%
CC(C)c1nc(N2CCOCC2)c(C#N)c2c1COC(C)(C)C2 5.75%
CCOc1ccc(S(=O)(=O)Nc2cccc(C(=O)NCC3(N4CCCCC4)CCCCC3)c2)cc1 19.1% [at 0.501 µM]
Cc1nn(-c2ccc([N+](=O)[O-])cc2)c(N)c1-c1ccccc1 -30.9% [at 102 µM]
CCc1cc(=O)oc2c(C)c(OCC(=O)NCCN3CCOCC3)ccc12 -1.68% [at 102 µM]
COC(=O)c1c(NC(=O)c2cccs2)sc2c1CCCC2 -19.4%
O=C(N/N=C/c1ccc2c(c1)OCO2)c1ccc(Cn2cc([N+](=O)[O-])cn2)o1 -8.92%
Cc1c(NC(=O)Nc2ccccc2)cccc1[N+](=O)[O-] 15.3% [at 102 µM]
Cc1ccccc1CNC(=O)Cn1c(C)c2cnn(-c3ccccc3)c(=O)c2c1C -33.3%
O=C(COC(=O)c1ncc(Cl)c(Cl)c1Cl)NC1CCS(=O)(=O)C1 (stereo not given) 3.15% [at 12.7 µM]
COc1ccc(-n2c(=O)c3c(c4cc(OC)ccc4n3C)n(Cc3cccc(C)c3)c2=O)cc1 2.9%
CC(=O)Nc1ccc(NC(=O)CSc2nnc3c4cc(Br)ccc4n(C)c3n2)cc1 2.98%
Cc1ccc(NC(=O)CSc2nc(=O)n(CCN(C)C)c3c2CCCC3)c(C)c1 6.7% [at 0.501 µM]
CCOc1ccccc1NC(=O)CN1CCN(S(=O)(=O)c2ccc(Br)cc2)CC1 -10.2%
COC(=O)c1ccc(CSc2ccc(S(=O)(=O)N3CCCCC3)cn2)cc1 -3.87% [at 12.7 µM]
NC(=O)N/N=C\c1cccs1 6.75% [at 102 µM]

Potency, inactive:
O=C(O)/C=C/c1ccc(S(=O)(=O)N2CCCCCC2)cc1
COc1ccc(CNc2nc(-c3ccc(Cl)cc3)cc(C(F)(F)F)n2)cc1

Potency, active:
CCOc1ccc(CN2CCN(Cc3ccc(C)o3)CC2CCO)cc1 (stereo not given) 70.8 µM
COc1ccc(N2C(=O)CC(N3CCC(C(N)=O)CC3)C2=O)cc1 (stereo not given) 14.1 µM
COc1ccccc1NS(=O)(=O)c1ccc(C(=O)N2CCN(c3ccccc3O)CC2)cc1 44.7 µM
O=C(NCCN1CCOCC1)c1ccc(/C=C2\Sc3ccccc3N(Cc3ccc(F)cc3)C2=O)cc1 28.2 µM
CCN1CCN(c2cc3nc(C)n(Cc4ccccc4)c(=O)c3cc2NC(=O)c2ccccc2F)CC1 35.5 µM
Cc1cc(/C=N/Nc2ccc([N+](=O)[O-])cn2)c(C)n1-c1cccc(C(=O)O)c1 15.8 µM
Cc1ccc(NNC(=O)C2CCC2)cc1C 11.2 µM
O=C(CN1CCN(S(=O)(=O)/C=C/c2ccccc2)CC1)Nc1ccc(N2CCOCC2)cc1 35.5 µM
COc1ccccc1NC(=S)N1CCN(C(c2ccccc2)c2ccccc2)CC1 28.2 µM
C=CCn1c(CSc2nc3ccccc3s2)nnc1SCC(=O)NCc1ccco1 44.7 µM
COc1cccc2sc(N(CCCN(C)C)C(=O)C(c3ccccc3)c3ccccc3)nc12 6.31 µM
COC(=O)c1cc(C(=O)OC)cc(N2C(=O)CC(N3CCN(c4ccccc4)CC3)C2=O)c1 (stereo not given) 15.8 µM
CCOC(=O)c1cnc2c(C)cc(C)cc2c1Nc1ccc(N2CCOCC2)cc1 10 µM
COc1ccc(NC(=O)c2sccc2SCC#N)cc1 7.94 µM
COc1ccc(S(=O)(=O)N2CCN(CC(=O)N3c4ccccc4CC3C)CC2)cc1OC (stereo not given) 56.2 µM
Cc1ccc(S(=O)(=O)N2CCCCC2)cc1C(=O)N1CCN(CCO)CC1 11.2 µM
Cc1ccc(NNC(=O)c2cccs2)cc1Cl 8.91 µM
O=[N+]([O-])c1ccccc1/C=N/n1c(COc2ccccc2)n[nH]c1=S 1 µM
